The values that follow come from PubChem BioAssay (Tox21).

The structures appear in SMILES notation. Records with an inconclusive call do not appear. Activity calls are given as the source filed them. Calls follow the shape of the dose curve; as a rule, active = well fitted curve in the direction sought with a large enough effect in the repeat runs; inconclusive = weak or mixed curves; inactive = no such curve, though single readings can be large; an effect the other way counts as inactive or inconclusive.

Assay [1] deals with Cytochrome P450 2C19 (Homo sapiens) (UniProt P33261). As to the kind of experiment: Cytochrome P450 Family 2 Subfamily C Member 19 (CYP2C19) small molecule antagonists: luciferase reporter qHTS assay (AID 1671197). Also: nearly all actives have a fitted effect of over 65% in size. Also: potency is read from the fitted curve at half-maximal effect. In a few lines:
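P450-Glo CYP2C19 screening system; proluciferin substrate; DMSO compound stocks; 10 min RT preincubation; NADPH regeneration, 1 h at 37C; luciferin detection reagent, 20 min RT; luminescence as RLU.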

The target of assay [2] is Cytochrome P450 2C9 (Homo sapiens) (UniProt P11712). As to the kind of experiment: Cytochrome P450 Family 2 Subfamily C Member 9 (CYP2C9) small molecule antagonists: luciferase reporter qHTS assay (AID 1671198). Also: nearly all actives have a fitted effect of over 50% in size. Also: potency is read from the fitted curve at half-maximal effect. In a few lines:
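Enzyme-substrate mix preincubated with compound 10 min at room temperature; reaction started with NADPH regeneration solution, 1 h 37C. Luminescent luciferin product read after 20 min detection reagent.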

The target in assay [3] is Cytochrome P450 1A2 (Homo sapiens) (UniProt P05177). Description: Cytochrome P450 Family 1 Subfamily A Member 2 (CYP1A2) small molecule antagonists: luciferase reporter qHTS assay (AID 1671199). Also: nearly all actives have a fitted effect of over 50% in size. Also: potency is read from the fitted curve at half-maximal effect. The essentials: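 Signal from luciferin formed by CYP1A2 from a proluciferin substrate is read as luminescence, expressed in relative luminescence units. Compounds sit with enzyme 10 min, NADPH-driven reaction runs 1 h, all at room temperature.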
Sequence of Cytochrome P450 1A2 (Homo sapiens) (P05177 whole entry, looked up): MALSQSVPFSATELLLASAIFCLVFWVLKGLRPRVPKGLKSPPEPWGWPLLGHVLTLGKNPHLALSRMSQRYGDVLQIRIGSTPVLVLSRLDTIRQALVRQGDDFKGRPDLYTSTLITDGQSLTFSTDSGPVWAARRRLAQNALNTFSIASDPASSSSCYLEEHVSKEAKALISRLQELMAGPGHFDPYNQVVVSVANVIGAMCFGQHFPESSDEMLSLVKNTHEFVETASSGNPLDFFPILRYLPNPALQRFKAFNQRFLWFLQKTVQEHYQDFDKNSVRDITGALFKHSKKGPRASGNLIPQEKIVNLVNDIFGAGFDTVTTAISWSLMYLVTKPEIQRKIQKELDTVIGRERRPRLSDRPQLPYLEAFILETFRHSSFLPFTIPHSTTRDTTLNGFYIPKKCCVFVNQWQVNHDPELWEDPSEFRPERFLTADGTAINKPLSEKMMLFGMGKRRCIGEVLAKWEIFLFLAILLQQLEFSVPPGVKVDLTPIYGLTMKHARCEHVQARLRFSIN

In assay [4] the target is Cytochrome P450 2D6 (Homo sapiens) (UniProt P10635). As to the kind of experiment: Cytochrome P450 Family 2 Subfamily D Member 6 (CYP2D6) small molecule antagonists: luciferase reporter qHTS assay (AID 1671196). Also: series mostly up to about 120 µM; nearly all actives have a fitted effect of over 50% in size. In a few lines:
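Inhibition of CYP2D6 was gauged by loss of luminescence, since light produced tracks the luciferin generated from a proluciferin substrate. A 10 min room-temperature preincubation preceded 1 h NADPH-supported turnover.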

Assay [5] has as its target Cytochrome P450 3A4 (Homo sapiens) (UniProt P08684). As to the kind of experiment: Cytochrome P450 Family 3 Subfamily A Member 4 (CYP3A4) small molecule antagonists: luciferase reporter qHTS assay (AID 1671201). Also: series mostly up to about 120 µM; nearly all actives have a fitted effect of over 50% in size. The essentials:
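Luminescent readout (RLU) proportional to CYP3A4 activity, from luciferin generated off a proluciferin substrate. Enzyme–substrate mix plus compound 10 min at room temp, NADPH regeneration 1 h, detection reagent 20 min.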

The target of assay [6] is Voltage-gated inwardly rectifying potassium channel KCNH2 (Homo sapiens) (UniProt Q12809). Description: Human Ether-a-go-go-Related Gene (hERG) channel small molecule antagonists: fluorescence cell-based qHTS assay (AID 1671200). Also: nearly all actives have a fitted effect of over 50% in size. Also: potency is read from the fitted curve at half-maximal effect. In a few lines: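 Read-out: thallium influx as a surrogate for potassium, tracked as fluorescence (480 nm ex/540 nm em) every second for 2 min after Stimulus Buffer addition in dye-loaded hERG-U2OS cells.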
Sequence of Voltage-gated inwardly rectifying potassium channel KCNH2 (Homo sapiens) (Q12809 whole entry, looked up): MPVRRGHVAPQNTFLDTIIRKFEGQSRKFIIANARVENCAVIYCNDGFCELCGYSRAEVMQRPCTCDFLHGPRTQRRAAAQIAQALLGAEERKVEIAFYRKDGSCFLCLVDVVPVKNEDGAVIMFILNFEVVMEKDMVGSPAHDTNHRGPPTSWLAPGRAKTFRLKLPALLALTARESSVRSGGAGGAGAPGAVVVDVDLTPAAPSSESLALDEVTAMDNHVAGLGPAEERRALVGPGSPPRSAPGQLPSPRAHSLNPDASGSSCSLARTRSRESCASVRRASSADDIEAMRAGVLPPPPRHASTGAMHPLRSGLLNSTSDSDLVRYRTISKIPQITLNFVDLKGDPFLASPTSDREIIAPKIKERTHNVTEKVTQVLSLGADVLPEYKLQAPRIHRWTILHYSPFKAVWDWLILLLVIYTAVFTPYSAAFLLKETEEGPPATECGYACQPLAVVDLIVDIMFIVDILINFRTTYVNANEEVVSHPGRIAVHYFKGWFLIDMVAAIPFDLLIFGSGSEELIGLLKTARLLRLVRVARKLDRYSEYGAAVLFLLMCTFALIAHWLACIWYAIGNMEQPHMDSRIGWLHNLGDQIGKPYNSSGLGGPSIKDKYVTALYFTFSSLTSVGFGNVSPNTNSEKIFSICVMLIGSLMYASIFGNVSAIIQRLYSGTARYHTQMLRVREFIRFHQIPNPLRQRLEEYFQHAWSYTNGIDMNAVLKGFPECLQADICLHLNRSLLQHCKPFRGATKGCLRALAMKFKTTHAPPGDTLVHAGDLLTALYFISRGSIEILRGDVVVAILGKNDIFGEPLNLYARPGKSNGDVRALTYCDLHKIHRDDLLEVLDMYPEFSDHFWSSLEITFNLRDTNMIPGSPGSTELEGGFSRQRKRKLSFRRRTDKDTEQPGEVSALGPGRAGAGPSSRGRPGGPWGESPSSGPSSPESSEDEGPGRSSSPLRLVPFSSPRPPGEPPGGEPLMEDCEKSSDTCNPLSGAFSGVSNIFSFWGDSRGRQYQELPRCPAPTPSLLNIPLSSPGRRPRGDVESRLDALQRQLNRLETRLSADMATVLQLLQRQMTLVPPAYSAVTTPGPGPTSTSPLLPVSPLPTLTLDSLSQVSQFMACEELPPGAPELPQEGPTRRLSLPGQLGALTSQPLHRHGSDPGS

Sequence of Cytochrome P450 3A4 (Homo sapiens) (P08684 whole entry, looked up): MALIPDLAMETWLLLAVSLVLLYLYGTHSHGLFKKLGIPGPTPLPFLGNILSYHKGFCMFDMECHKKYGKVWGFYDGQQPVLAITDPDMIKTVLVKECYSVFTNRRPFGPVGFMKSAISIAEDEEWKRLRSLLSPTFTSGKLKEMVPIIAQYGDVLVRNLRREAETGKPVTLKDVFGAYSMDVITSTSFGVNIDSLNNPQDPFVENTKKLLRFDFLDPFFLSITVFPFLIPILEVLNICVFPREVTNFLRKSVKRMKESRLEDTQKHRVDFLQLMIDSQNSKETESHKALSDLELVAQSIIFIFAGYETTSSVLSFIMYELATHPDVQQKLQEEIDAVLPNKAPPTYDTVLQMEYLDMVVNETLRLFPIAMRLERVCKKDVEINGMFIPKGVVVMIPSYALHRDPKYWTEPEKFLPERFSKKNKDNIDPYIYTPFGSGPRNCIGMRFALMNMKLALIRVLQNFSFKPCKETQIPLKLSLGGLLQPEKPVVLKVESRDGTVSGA
Sequence of Cytochrome P450 2D6 (Homo sapiens) (P10635 whole entry, looked up): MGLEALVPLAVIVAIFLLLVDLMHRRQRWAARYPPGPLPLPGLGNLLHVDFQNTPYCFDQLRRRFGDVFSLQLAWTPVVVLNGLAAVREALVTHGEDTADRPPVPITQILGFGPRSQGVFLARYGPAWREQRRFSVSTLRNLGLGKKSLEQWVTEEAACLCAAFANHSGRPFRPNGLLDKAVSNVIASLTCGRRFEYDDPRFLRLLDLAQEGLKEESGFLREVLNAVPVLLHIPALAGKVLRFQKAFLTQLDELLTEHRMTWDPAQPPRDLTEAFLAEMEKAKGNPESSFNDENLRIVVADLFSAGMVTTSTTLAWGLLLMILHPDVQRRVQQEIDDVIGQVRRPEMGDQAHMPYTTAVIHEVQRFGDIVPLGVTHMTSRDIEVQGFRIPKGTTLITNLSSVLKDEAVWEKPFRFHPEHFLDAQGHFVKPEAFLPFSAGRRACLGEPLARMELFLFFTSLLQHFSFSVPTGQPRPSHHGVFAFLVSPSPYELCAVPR
Sequence of Cytochrome P450 2C19 (Homo sapiens) (P33261 whole entry, looked up): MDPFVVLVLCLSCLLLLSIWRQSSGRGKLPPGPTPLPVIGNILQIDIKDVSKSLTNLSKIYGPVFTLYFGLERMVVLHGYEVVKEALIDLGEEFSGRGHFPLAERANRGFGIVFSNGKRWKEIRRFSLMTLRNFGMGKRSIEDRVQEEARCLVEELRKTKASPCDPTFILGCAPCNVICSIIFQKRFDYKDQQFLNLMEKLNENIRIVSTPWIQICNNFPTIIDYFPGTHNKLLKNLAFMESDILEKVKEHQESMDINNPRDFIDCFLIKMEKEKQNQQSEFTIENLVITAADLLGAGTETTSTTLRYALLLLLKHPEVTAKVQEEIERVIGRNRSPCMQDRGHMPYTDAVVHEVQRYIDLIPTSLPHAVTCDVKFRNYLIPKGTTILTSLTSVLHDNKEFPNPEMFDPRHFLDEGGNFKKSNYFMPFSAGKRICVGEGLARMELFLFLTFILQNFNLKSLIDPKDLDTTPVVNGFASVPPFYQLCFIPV
Sequence of Cytochrome P450 2C9 (Homo sapiens) (P11712 whole entry, looked up): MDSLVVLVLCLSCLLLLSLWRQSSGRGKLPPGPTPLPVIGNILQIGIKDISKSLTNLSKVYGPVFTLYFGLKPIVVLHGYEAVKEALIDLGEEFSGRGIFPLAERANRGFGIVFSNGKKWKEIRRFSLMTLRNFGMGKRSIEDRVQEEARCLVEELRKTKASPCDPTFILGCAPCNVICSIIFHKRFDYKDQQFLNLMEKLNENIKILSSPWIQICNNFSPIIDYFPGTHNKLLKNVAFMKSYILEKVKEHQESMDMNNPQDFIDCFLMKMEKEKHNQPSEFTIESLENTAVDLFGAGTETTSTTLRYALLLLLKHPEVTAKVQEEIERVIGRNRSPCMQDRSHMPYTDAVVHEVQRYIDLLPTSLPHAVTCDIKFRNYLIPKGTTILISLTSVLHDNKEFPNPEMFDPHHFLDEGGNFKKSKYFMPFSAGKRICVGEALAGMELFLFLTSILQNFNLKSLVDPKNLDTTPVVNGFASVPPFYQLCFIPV

In the case of `Cc1ccccc1C(=O)Nc1ccc(C(=O)N2CCCC(O)c3cc(Cl)ccc32)c(C)c1` (stereo not drawn), the Potency entry in assay [1] and in assay [3] was “inactive” each time. Also, the Potency in assay [2] was 15.5 µM (active).

Regarding `CCCCCCCCCC#N`, the Potency entry in assay [4], in assay [2] and in assay [5] was “inactive” each time.

Regarding `CCCCCCCCOC(=O)CCCCCCCCC(=O)OCCCCCCCC`, the Potency entry in assay [4], in assay [3], in assay [6] and in assay [5] was “inactive” each time.

Take `CCC(=O)O[C@]1(C(=O)SCF)[C@H](C)C[C@H]2[C@@H]3C[C@H](F)C4=CC(=O)C=C[C@]4(C)[C@@]3(F)[C@@H](O)C[C@@]21C`: the Potency result in assay [4], in assay [3] and in assay [6] was “inactive” throughout.

On to `CC1(C)C(=O)N(Cl)C(=O)N1Br`, for which the Potency entry in assay [4], in assay [3] and in assay [6] was “inactive” in each case.

With `COc1cc(Cl)ccc1Cl`, the Potency entry in assay [4], in assay [2] and in assay [5] was “inactive” throughout. Moreover, the Potency in assay [3] was 36.3 µM (active).

`C[C@@H](N)C(=O)O`: the Potency result in assay [4], in assay [2], in assay [6] and in assay [5] was “inactive” each time.

Consider `c1ccc(CN(CC2=NCCN2)c2ccccc2)cc1`, for which the Potency result in assay [3] and in assay [5] was “inactive” throughout. Further, the Potency in assay [6] was 19 µM (active).

With `CC(C)(C)c1cccc(O)c1`, the Potency result in assay [1], in assay [6] and in assay [5] was “inactive” in each case.

For `Cc1c[nH]c(=S)[nH]c1=O`, the Potency is 79.9 µM (active) in assay [1] and 63.5 µM (active) in assay [3]. Moreover, the Potency entry in assay [6] and in assay [5] was “inactive” throughout.

`COc1ccccc1N1CCN(CCCNc2cc(=O)n(C)c(=O)n2C)CC1`: the Potency result in assay [2], in assay [3], in assay [6] and in assay [5] was “inactive” each time.

For the molecule `CN1[C@@H]2CC[C@H]1CC(OC(=O)c1c[nH]c3ccccc13)C2` (stereo partly drawn), the Potency result in assay [2], in assay [3] and in assay [5] was “inactive” in each case.

For the molecule `CCCCC(=O)O[C@]1(C(=O)CO)[C@H](C)C[C@H]2[C@@H]3CCC4=CC(=O)C=C[C@]4(C)[C@@]3(F)[C@@H](O)C[C@@]21C`, the Potency in assay [2] is 17.4 µM (active). The Potency result in assay [3] and in assay [6] was “inactive” throughout.

Turning to `CCCCNc1cc(C(=O)O)cc(S(N)(=O)=O)c1Oc1ccccc1`, the Potency entry in assay [6] was “inactive”.

Regarding `CCCCNCCCC`, the Potency entry in assay [3], in assay [6] and in assay [5] was “inactive” each time.
